# Results filed as inconclusive are left out. Active and inactive are the calls of the source. Calls come from the whole dose curve; as a rule, active = well fitted cell-killing curve with a large enough effect; inconclusive = small, poorly fitted or top-dose-only effect, or effect the other way; inactive = flat fitted curve, though single readings scatter. Where a SMILES comes first, the peptide text is derived from it. [ ]: non-standard residue; d: D form. ξ: configuration not given here. ξTyr(βOH) = NC(C(=O)O)C(O)c1ccc(O)cc1
# Test system: C33A
# Test: Primary qHTS to identify gynecologic anti-cancer compounds using libraries of approved drugs and bioactive compounds (AID 1345084); note: nearly all actives have a fitted effect of over 55% in size
# Settings: Gynecologic cancer cell panel viability, ATPlite luminescence, 48 h; series mostly up to 57.5 µM; activity change, negative = cytotoxicity: at the top concentration
# How it was run: (§1)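 Cytotoxicity screen measuring ATP content by luciferase luminescence. Each compound is applied at five concentrations for 48 h at 37 C with 5% CO2.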
# % is set by controls: 0 for no effect and ±100 for the full control effect; potency is the fitted concentration of half-maximal effect.
row,SMILES,"activity change, negative = cytotoxicity"
1,C=C(COC(=O)CC(C)C)C1Cc2cc(C(C)=O)ccc2O1 (configuration not stated),6.52% (inactive)
2,COc1cc(C2CC(=O)Nc3c2cc(Br)c2ccccc32)cc(OC)c1OC (configuration not stated),5.89% (inactive)
3,CCC(C)C(=O)OC[C@H]1O[C@H](O[C@H]2O[C@H](CO)[C@@H](O)[C@H](O)[C@H]2O)[C@H](O)[C@@H](O)[C@@H]1O (some centres not stated),-0.344% [at 25.3 µM] (inactive)
4,COC(=O)C1=CO[C@@H](O[C@@H]2O[C@H](CO)[C@@H](O)[C@H](O)[C@H]2O)[C@@H]2[C@@H](C)[C@@H](O)C(O)[C@H]12 (some centres not stated),19.2% [at 25.3 µM] (inactive)
5,CCCC1=CC2=C(CO1)C(=O)C(C)(O)C(OC(=O)c1c(C)cc(OC)cc1O)C2 (configuration not stated),-0.789% [at 25.3 µM] (inactive)
6,C=C(CC/C=C(\C)C(=O)O)C1(O)CC=C(C)CC1 (configuration not stated),0.801% (inactive)
7,COc1ccc(C2(O)c3ccccc3NC(=O)C2OC)cc1 (configuration not stated),-1.57% (inactive)

# Test system: CAOV3
# Test: as above
# Settings: Gynecologic cancer cell panel viability, ATPlite luminescence, 48 h; series mostly up to 57.5 µM; activity change, negative = cytotoxicity: at the top concentration
# How it was run: as §1
SMILES,"activity change, negative = cytotoxicity",Potency
NC1(c2ccc(NC(=O)c3ccnc(-c4cc(C(=O)O)ccn4)c3)cc2)CC1,0.957% (inactive),–
CCCC/C=C\CCCCCc1cc(=O)c2ccccc2n1C,1.3% [at 38.5 µM] (inactive),–
COCc1c(O)c(C(=O)O)c(C)c2c1OC(=O)c1c(C)cc(O)c(CO)c1O2,11.8% [at 38.5 µM] (inactive),–
C/C=C/C=C/C1=C2C(=O)C3(C)C4C(C(=O)CC(O)/C=C/C)=C(O1)C1(C)C2C2(C)OC1(O)C4(C)OC23O (configuration not stated),5.31% [at 25.3 µM] (inactive),–
CC12CC(O)C(O)C=C1c1cc(O)cc(O)c1C(=O)O2 (configuration not stated),0.308% (inactive),–
C=C1C2(C)CC3C4(C)C=CC(=O)OC(C)(C)C4CCC3(C)C1(C(=O)OC)C(=O)C(C)(O)C2=O (configuration not stated),11.2% [at 25.3 µM] (inactive),–
CC1(C)[C@H]2C[C@H](C/C=C\CCCC(=O)O)[C@@H](NC(=O)c3csc4ccc(O)cc34)[C@@H]1C2,19.2% (inactive),–
CC(C)c1ccc2c(c1)CCC1[C@](C)(C(=O)O)CCC[C@]21C (some centres not stated),1.61% (inactive),–
C[C@@H]1O[C@@H](OC(=O)Cc2ccccc2)[C@H](O)[C@H](O)[C@H]1O,13.6% (inactive),–
Cn1cc(-c2c[nH]c3ncnc(N4CCOCC4)c23)cn1,-5.59% (inactive),–
CC(C)C1NC(=O)C(CC2(O)c3ccccc3N3C(=O)C(Cc4ccccc4)NC32)NC1=O (configuration not stated),-4.05% [at 25.3 µM] (inactive),–
C[C@@]12CC3(S(=O)(=O)O)OC(O1)[C@]1(COC(=O)c4ccccc4)[C@H]3C[C@]21O[C@@H]1O[C@H](CO)[C@@H](O)[C@H](O)[C@H]1O,4.96% [at 25.3 µM] (inactive),–
CC(C)C1NC(=O)CNC(=O)C2CCCN2C(=O)C(Cc2c[nH]c3ccccc23)NC(=O)CNC(=O)C(C(O)c2ccc(O)cc2)NC(=O)CNC1=O (configuration not stated) (cyclo(G[ξTyr(βOH)]GWPGV); configuration not given here),-7.26% [at 25.3 µM] (inactive),–
CC(=C\C(C)O)/C=C(\C)C(=O)CC1CC(CC(N)=O)CC(=O)O1 (configuration not stated),19.1% [at 38.5 µM] (inactive),–
CC(=O)OCC1=CCC2C(C)(C)CCCC2(C)C12CCC(C)(CC(=O)O)O2 (configuration not stated),1.79% [at 38.5 µM] (inactive),–
C[C@H]1CC[C@H]2[C@@H](C=C[C@@](C)(O)[C@]2(C)C(=O)CCO)C1,8.05% (inactive),–
CC1=C(CO)CC(C(C)C2CCC3C4CC=C5CC(OC6OC(COC7OC(CO)C(O)C(O)C7O)C(O)C(O)C6O)CC(O)C5(C)C4CCC23C)OC1=O (configuration not stated),30.4% [at 25.3 µM] (inactive),–
CC(=O)c1c(C)cccc1O[C@@H]1O[C@H](CO)[C@@H](O)[C@H](O)[C@H]1O,12% [at 38.5 µM] (inactive),–
C/C1=C\CC[C@]2(C)O[C@H]2C(=O)c2c(C)coc2C1,–,15.8 µM (active)
CNc1nc(C)nc(N[C@H]2CCC[C@@H](C(=O)NCc3ccc(C#N)cc3C(F)(F)F)C2)n1,6.83% (inactive),–
CC(=O)O[C@@H]1[C@@H](O)[C@H](C)O[C@@H](O[C@H]2[C@@H]3C=CO[C@@H](O[C@@H]4O[C@H](CO)[C@@H](O)[C@H](O)[C@H]4OC(C)=O)[C@@H]3[C@@]3(CO)O[C@@H]23)[C@@H]1OC(=O)/C=C/c1ccc(O)cc1,12.1% [at 25.3 µM] (inactive),–
CCC1=C(C)C(=O)C(C)CC12C(=O)CCC2C(=O)O (configuration not stated),-3.79% (inactive),–
Nc1ncnc2c1c(COc1cccc(Cl)c1)nn2C1CCOCC1,-17% (inactive),–
CC1(C)CC[C@]2(C(=O)O[C@@H]3O[C@H](CO)[C@@H](O)[C@H](O)[C@H]3O)CC[C@]3(C)C(=CCC4[C@@]5(C)CC[C@H](O[C@@H]6O[C@H](C(=O)O)[C@@H](O[C@@H]7O[C@H](CO)[C@@H](O)[C@H](O)[C@H]7O)[C@H](O)[C@H]6O[C@@H]6O[C@H](CO)[C@@H](O)[C@H](O)[C@H]6O)C(C)(C)C5CC[C@]43C)C2C1 (some centres not stated),5.45% [at 11.6 µM] (inactive),–
C=C(C(=O)OC)[C@]12O[C@@](C)(CC[C@@]3(O)/C(=C\C)C(=O)O[C@]3(C)C[C@@H]1OC(=O)C(CO)CN1CCCC1C(=O)O)CC2=O (some centres not stated),-13.1% [at 25.3 µM] (inactive),–
